Rab9 prom act: activates the Rab9 promoter | Huh7 Rab9 promoter-luciferase reporter, luminescence, 24 h | Potency, µM (highest dose often 9.22 µM), for inactives: top-dose activation, negative = inhibition, hits mostly activators | hit rate 2.8% among 320,000 | AID 485297; also: % of control where 0% means no effect; nearly all actives have a fitted effect of over 60% in size
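Steps: seed 1500 Huh7 Rab9-luc cells per well, rest 2 h at 37 °C; add compound in DMSO; incubate 24 h; add luciferase reagent, 10 min ambient; read luminescence.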
SMN2 splice enh: enhancers of SMN2 splice variant expression; HEK293 SMN2-luciferase splicing reporter, luminescence, 30-36 h; Potency, µM (top dose mostly 46.1 µM), without a hit: at the highest dose activity change, positive = activation, hits mostly activators; hit rate 2.8% among 210,000; AID 1458; also: % of control where 0% means no effect; nearly all actives have a fitted effect of over 55% in size
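HEK293 cells carry an SMN2 minigene-luciferase reporter in which exon 7 inclusion puts luciferase in frame. Cells were seeded at 2000 cells/well, attached for 10-12 hours, then exposed to compounds for 30-36 hours at 37C before ONE-Glo luminescence.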
NPC1 promoter act: activators of NPC1 promoter; Huh7 NPC1 promoter luciferase reporter, 24 h; Potency, µM (doses to about 9.22 µM), for the others: at the highest dose activation, actives largely listed as activators; hit rate 2.4% among 320,000; AID 485313; also: % of control where 0% means no effect; nearly all actives have a fitted effect of over 60% in size
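Readout is luciferase luminescence, reflecting NPC1 promoter activation in stably transfected Huh7 cells after 24 h compound exposure at 37 °C in reduced-serum medium with 10% FBS.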
ELG1 genotoxic: inducers of genotoxicity in HEK293T ELG1-luciferase cells | HEK293T ELG1-luciferase reporter, luminescence, 16 h | Potency, µM (doses to about 46 µM), inactives show at the top dose activity change, positive = activation, usual class: activators | hit rate 1.3% among 330,000 | AID 504466; also: % of control where 0% means no effect; nearly all actives have a fitted effect of over 60% in size
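Luminescence read-out: rising ELG1-luciferase signal, reflecting elevated ELG1 protein under genetic stress, flags genotoxic compounds. Cells were treated for 16 hr at 37 °C before ONE-Glo detection.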
ELG1 DNA repair: ELG1-dependent DNA repair inhibition. HEK293T ELG1-luciferase reporter, luminescence, 16 h; DNA damage induced by 5-fluorouridine. AID 504467. Potency, µM (series often up to 46.1 µM), for the others: at the top dose activity change, negative = inhibition, actives largely listed as inhibitors. hit rate 2.3% among 330,000; also: % is scaled to controls: 0 for no effect and ±100 for the full control effect; nearly all actives have a fitted effect of over 55% in size
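Quantitative HTS, concentration-response format. 2,000 cells/well co-treated with 5-fluorouridine and compound, 16 hr in 5% CO2 at 37 °C; ONE-Glo luminescence read after 30 min.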
FLuc counter: inhibits or activates purified firefly luciferase, miR-21 counter-screen; P08659; purified FLuc, Km substrates, luminescence inhibition; Potency, µM (titrated, usually from 57.5 µM), for the others: at the top dose activity change, negative = inhibition, hits mostly inhibitors; hit rate 6.9% among 360,000; AID 588342;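 also: plate controls were vehicle for no effect and reference inhibitor for full effect; nearly all actives have a fitted effect of over 55% in size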
Target sequence (P08659 whole entry, looked up): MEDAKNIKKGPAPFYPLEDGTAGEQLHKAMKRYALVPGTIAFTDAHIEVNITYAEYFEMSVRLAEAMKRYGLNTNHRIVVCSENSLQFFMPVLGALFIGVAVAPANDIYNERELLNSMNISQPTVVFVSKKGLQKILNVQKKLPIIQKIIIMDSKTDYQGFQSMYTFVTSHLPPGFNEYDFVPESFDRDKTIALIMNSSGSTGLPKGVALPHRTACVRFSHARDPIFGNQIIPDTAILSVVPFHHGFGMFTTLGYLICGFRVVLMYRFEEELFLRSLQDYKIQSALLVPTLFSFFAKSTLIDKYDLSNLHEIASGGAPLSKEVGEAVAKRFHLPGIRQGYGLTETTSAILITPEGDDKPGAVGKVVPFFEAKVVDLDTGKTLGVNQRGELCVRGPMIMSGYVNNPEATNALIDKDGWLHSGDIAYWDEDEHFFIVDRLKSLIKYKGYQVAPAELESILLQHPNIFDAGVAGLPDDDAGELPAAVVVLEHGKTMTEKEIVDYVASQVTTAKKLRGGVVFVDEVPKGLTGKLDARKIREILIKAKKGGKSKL
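Purified P. pyralis luciferase, 10 nM final, with Km-level 10 uM D-luciferin and 10 uM ATP in 50 mM Tris acetate pH 7.5, 10 mM Mg acetate, 0.01% Tween-20, 0.05% BSA; 6-point qHTS titration about 60 µM downward; luminescence read.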
* hit, by the source's call; ? = inconclusive; . = no result shown; [ ] = another dose, or the depositor's remark. Compounds with a hit are over-represented: about 9.4% of the library has one in this group of screens. Calls follow the shape of the dose curve; as a rule, active = well fitted curve in the direction sought with a large enough effect; inconclusive = small, poorly fitted or top-dose-only effect, or another doubt; inactive = no such curve, though single readings can be large; an effect the other way counts as inactive or inconclusive. Potency is read from the fitted curve at half-maximal effect.

SMILES	Rab9 prom act	SMN2 splice enh	NPC1 promoter act	ELG1 genotoxic	ELG1 DNA repair	FLuc counter
Cc1cccc(/C=N\N=C\c2cccc(C)c2)c1	25%	.	?	16%	?	8.5µM*
COc1ccc(-c2nc(-c3ccncc3)no2)cc1	0.56µM*	.	0.5µM*	?	?	2.1µM*
Cc1ccc(C(=O)N(C)c2ccc(OCC(=O)N3c4ccc(C)cc4C4CN(C)CCC43)cc2)cc1 (stereo not given)	?	11µM*	27%	?	?	3µM*
CCCCN1C(=O)/C(=C/C=C2/CC(C)(C)CN2C)SC1=S	?	16%	28%	?	?	9.5µM*
CCCn1c(/N=C/c2ccc3c(c2)OCO3)nc2ccccc21	1%	-32%	11%	-2%	?	4.8µM*
Cc1ccccc1NC(=O)/C=C/c1cccs1	4.5µM*	13µM*	?	?	?	?
O=C(CSc1ncnc2c1cnn2-c1ccc(F)cc1)NCC1CCCO1 (stereo not given)	-13%	.	-3%	2%	15%	-19%
Nc1ncnc2c1nc(Sc1ccc(Cl)cc1)n2[C@H]1OC2COP(=O)(O)O[C@@H]2C1O (stereo not given in full)	2%[46.1 µM]	.	5%[46.1 µM]	.	.	.
Clc1cc2nc(-c3cccnc3Cl)[nH]c2cc1Cl	?	.	0.89µM*	4.6µM*	?	3µM*
COC(=O)c1ccc2c(=O)n(CCCCCC(=O)NCc3ccc(OC)cc3)c(=O)[nH]c2c1	.	.	.	.	.	-7%
COc1cc(NC(=O)c2cccc(COCC(F)(F)C(F)F)c2)cc(OC)c1OC	-2%	-4%	-1%	-5%	?	-1%
COc1ccc(-c2cc(C(=O)Nc3ccc(C)c(N)c3)c3ccccc3n2)cc1	15%	.	23%	5%	?	5.4µM*
O=C(CCc1nc2ccccc2[nH]1)Nc1ccc2c(c1)OCO2	-1%	-6%	4%	6%	8%	?
Cc1ccc(C)c(NC(=O)CN2CCCN(Cc3cccc(Cl)c3)S2(=O)=O)c1	.	.	.	.	.	-14%
COc1cc(OC)cc(C(=O)NCCn2ccc3ccccc32)c1	6%	-3%	12%	-7%	?	-7%
COc1ccc(NC(=O)c2ccc(-c3cccc(Cl)c3C)o2)cc1	.	10%	.	.	.	?
O=C(c1ccccc1)c1c[nH]c2cc3c(cc2c1=O)OCO3	1%	17%	-7%	6%	15%	0%
COc1ccc(-c2csc(NC(=O)CSc3nc(SC)ns3)n2)cc1	26%	22µM*	?	?	?	?
O=C1NN(c2ccc(Br)cc2)C(=O)/C1=C\c1ccc(O)cc1O	4%	.	7%	-3%	5%	?
COC(=O)c1cc(N=Nc2c(C)[nH]c3ccccc23)cc(C(=O)OC)c1	-9%	.	0%	2%	1%	-1%
O=C(Nc1ccc2c(c1)OCCO2)C1CC1c1ccccc1 (stereo not given)	4µM*	11µM*	?	?	?	9.5µM*
Cc1ccc(C)c(OCC(=O)Nc2ccc(S(=O)(=O)Nc3onc(C)c3C)cc2)c1C	.	-8%	.	.	.	?
Cc1ccccc1OCc1nc2ccccc2c(=O)n1/N=C/c1c[nH]c2ccccc12	-10%	?	-3%	-4%	?	-14%
O=C(Nc1ccc2c(c1)C(=O)NC2=O)c1ccc(Cl)s1	2%	.	-4%	4%	6%	-1%
COc1ccc(-c2nc(N)ncc2-c2ccccc2)c(O)c1	-1%	.	2%	-1%	24%	-1%
SMILES	Rab9 prom act	SMN2 splice enh	NPC1 promoter act	ELG1 genotoxic	ELG1 DNA repair	FLuc counter
Cc1nn(-c2ccccc2)c(Cl)c1/C=N/NC(=O)c1cccc(S(=O)(=O)N2CCCC2)c1	-3%	-16%	-2%	1%	13µM*	0%
O=C(NNC(=O)c1ccccc1OCc1ccccc1)c1ccccc1F	29%	.	?	23%	?	21µM*
O=S(=O)(Nc1nc2ccccc2nc1NCc1ccco1)c1ccc(Cl)cc1	-8%	-48%	1%	-7%	0%	3%
Cc1oc2c(C)c3oc(=O)c(CCC(=O)N4CCCCC4)c(C)c3cc2c1C	.	11%	.	.	.	-8%
Cc1ccc(Nc2nc(Cl)nc(NC(C)(C)C)n2)cc1	21%	.	?	?	?	12µM*
Cc1[nH]n(-c2ccccc2)c(=O)c1N=Nc1ccccc1	?	14µM*	?	?	?	4.8µM*
COc1ccc(NN=Nc2ccc([N+](=O)[O-])cc2)cc1	3.5µM*	.	?	?	?	2.4µM*
CCOC(=O)N/N=C/c1ccccc1-c1cc(OC)ccc1OC	.	17%	.	.	.	.
CCOc1ccc(CNC(=O)Cc2ccc(NC(=O)N3CCSc4ncccc43)cc2)cc1	.	.	.	.	.	-5%
CCCc1ccc(OCC(=O)Nc2sc3c(c2C(=O)OC)CCCCC3)cc1	.	-10%	.	.	.	-18%
O=C1C2C3C=CC(C3)C2C(=O)N1c1ccc2c(c1)OCO2 (stereo not given)	-2%	.	6%	-2%	2%	-23%
COc1ccc(NC(=O)CSc2nnc(-c3ccc(C)cc3)o2)cc1	.	.	.	.	.	0%
CC(C)C(=O)C(C)(C)CCc1ccccn1	.	-7%[9.22 µM]	.	.	.	.
COc1ccccc1NC(=O)Cn1c(=O)c(CNc2ccccc2)cc2cc(OC)c(OC)cc21	.	.	.	.	.	-7%
O=C(Cc1csc(-c2ccccc2)n1)NCc1ccc(F)cc1	0%	.	-1%	1%	6%	-19%
CC(C)(C)C(=O)Nc1cccc(C(=O)OCc2cc(=O)n3nc(C4CCCCC4)sc3n2)c1	.	.	.	.	.	-2%
CN(C)c1ccc(/C=C(\C#N)c2ccccc2)cc1	0.56µM*	.	29%	4.1µM*	?	1.3µM*
O=C(COCC(=O)N/N=C/c1ccc(F)cc1)N/N=C/c1ccc(F)cc1	2%	10%	0%	4%	11%	8.5µM*
O=[N+]([O-])c1ccc(-c2c(O)c3ccccc3c3nc4ccccc4nc23)cc1	2%	-69%	0%	-8%	23µM*	-15%
Cc1nc(-c2ccc(Cl)cc2)sc1C1(C)CC(c2ccc([N+](=O)[O-])cc2)=NO1 (stereo not given)	2%	.	5%	5%	10%	-18%
CCCCc1nc(NCCN2CCOCC2)c(C#N)c2c1COC(C)(C)C2	6%	-9%	-3%	2%	12µM*	1%
O=C(Nc1cccc(S(=O)(=O)N2CCCCCC2)c1)c1cc(=O)c2ccccc2o1	-12%	-57%	-11%	-20%	12µM*	-3%
O=C(NC1=NC2CCCCC2N1)c1ccccc1 (stereo not given)	0.32µM*	15%	0.4µM*	0.58µM*	?	1.5µM*
COc1ccc(OCCOc2ccccc2[N+](=O)[O-])cc1	?	?	?	?	?	17µM*
CCC(=O)N1CCc2cc(OC)c(OC)cc2C1COc1ccc(C(=O)OC)cc1 (stereo not given)	-2%	-27%	0%	-19%	2.6µM*	?
N#CC1(c2nc3ccccc3[nH]2)CC1c1ccc2c(c1)OCO2 (stereo not given)	0%	11%	1%	3%	-5%	19µM*

Screening results (PubChem BioAssay)
